About 79,000 compounds went through this panel and 15% of them were active in at least one assay; those are over-represented in the sample as a whole. Values without a mark were called inactive. Rule as the data show it: active = growth inhibition above about 70%; inactive = the rest.
Assay: NCI Yeast Anticancer Drug Screen. Data for the rad50 strain (AID 155);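 also: 0% = growth of vehicle-only cultures of the same strain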
Settings: S. cerevisiae rad50 strain growth inhibition; at 50.0 µM; stronger effect = higher value
How it was run: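 Cells are treated with compound, grown, and their growth is then scored against vehicle-only cultures of the same repair-deficient yeast strain.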

SMILES	growth inhibition
CN(C)C1=C(c2ccccc2)C(=O)C(c2ccccc2)=C1c1ccccc1	39.8%
COc1ccc(N2C(=O)CC(c3c[nH]c4ccccc34)C2=O)cc1 (stereo not given)	-29.2%
BrCCC[n+]1ccc2ccccc2c1-c1nccc2ccccc12	50.7%
CC#CCCCC1(C)CCNC1=S (stereo not given)	13.8%
Cc1nc([N+](=O)[O-])cn1/C=C/Cn1cc([N+](=O)[O-])nc1C	-3.25%
CCCOC(=O)C(O)Cc1ccccc1 (stereo not given)	-26.9%
Nc1c(N=Nc2ccccc2)cc(S(=O)(=O)O)c2ccccc12	2.8%
CC(C)C1CCC2(C)C(CCC3C4(C)CCCC32OC4)C1 (stereo not given)	-20.5%
FC(F)(Br)C(F)(Cl)Br (stereo not given)	18.6%
CCN1N=Nc2ccccc2NC1=O	18.1%
CCCCn1cnc2c(SCCNC(=O)N(C)N=O)ncnc21	6.3%
COc1ccc(N)c(C(O)CCNC(C)=O)c1 (stereo not given)	-20.1%
O=c1[nH]c(=O)c2nc3cc(-c4ccc5nc6[nH]c(=O)[nH]c(=O)c6nc5c4)ccc3nc2[nH]1	14.2%
CCCCN1CSC(=S)N(CCCC)C1	39.5%
CCCCCCC(O)C/C=C/CCCCCC/C(C(=O)OC)=C(/O)C(=O)OCC (stereo not given)	3.3%
CC1=C(C)C(=O)OC1	-3.55%
Cc1ccccc1NCc1ccccc1	25.8%
CCC[n+]1ccccc1C	-0.95%
CNC(=O)c1ccc(/C=C/c2c[nH]c3ccccc23)[n+](C)c1	-24.9%
O=C1C2=C(Nc3ccccc3N2)OC1c1ccccc1Cl (stereo not given)	-0.95%

SMILES	growth inhibition
CCOC(=O)CNC(=O)C(Cc1ccccc1)NC(=O)c1ccccc1NC(=O)c1ccccc1 (stereo not given)	28.8%
O=C(Nc1ccc(Cl)cc1)c1cccnc1	10.1%
O=C(O)CCC(=O)NNC(=O)CCC(=O)O	16.2%
CN(C)Cc1[nH]c2ccccc2c1Sc1ccccc1	0.85%
COc1ccc(S(=O)(=O)N/N=C/C(=O)OCOC(=O)C(C)(C)C)cc1	1.55%
c1ccc(C2=NOCC3(c4ccccc4)OC23)cc1 (stereo not given)	7.85%
CCCCCCCCC(C)C	1.25%
S=c1ncnc2cc3[nH][nH]cc3cc12	1.95%
O=C(O)c1ccc([C@@H]2C(=O)N(O)[C@@H]3C=CC[C@@H]32)cc1	-8.4%
COc1ccc(C)c(CN(C)C)c1	7.85%
COc1ccc(Cc2cc(O)c(OC)cc2O)cc1	5.55%
C=CCN=C1NC(=O)C(CC(=O)Nc2cccc(Cl)c2)S1 (stereo not given)	-41%
CC(C)(C)NCCCCCO	-11.8%
CC(C)CC(=O)NC(Nc1ccc(S(=O)(=O)Nc2ncccn2)cc1)(C(F)(F)F)C(F)(F)F	-2.9%
Oc1ccccc1-c1n[nH]c(=S)n1/N=C/c1ccc(-c2ccc(Br)cc2)o1	-30.5%
NC1=NCC(c2ccccn2)C1c1ccc(F)cc1 (stereo not given)	-11.9%
COc1cc(C2=N/C(=C\c3cc(Cl)cc(Cl)c3O)C(=O)O2)cc(OC)c1OC	-33.7%
COc1ccc(OC)c2c(NCCNCCO)cc(NCCNCCO)nc12	15.2%
Nn1cnc2nccnc2c1=O	1%
CSc1nc(NC2OCC(O)C(O)C2O)cc(=O)n1C (stereo not given)	7.25%

Assay: NCI Yeast Anticancer Drug Screen. Data for the mec2-1 strain (AID 157)
Settings: S. cerevisiae mec2-1 strain, at 50.0 µM, stronger effect = higher value
How it was run: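 Strain: mec2-1 (DNA repair/cell cycle alteration). Compound exposure, then growth measured; inhibition expressed relative to vehicle.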

SMILES	growth inhibition
CN(C)C1=C(c2ccccc2)C(=O)C(c2ccccc2)=C1c1ccccc1	3.25%
COc1ccc(N2C(=O)CC(c3c[nH]c4ccccc34)C2=O)cc1 (stereo not given)	-37.1%
BrCCC[n+]1ccc2ccccc2c1-c1nccc2ccccc12	16.1%
CC#CCCCC1(C)CCNC1=S (stereo not given)	10.2%
Cc1nc([N+](=O)[O-])cn1/C=C/Cn1cc([N+](=O)[O-])nc1C	-18.9%
CCCOC(=O)C(O)Cc1ccccc1 (stereo not given)	18.2%
Nc1c(N=Nc2ccccc2)cc(S(=O)(=O)O)c2ccccc12	-23.4%
CC(C)C1CCC2(C)C(CCC3C4(C)CCCC32OC4)C1 (stereo not given)	1.35%
FC(F)(Br)C(F)(Cl)Br (stereo not given)	18.8%
CCN1N=Nc2ccccc2NC1=O	9.85%
CCCCn1cnc2c(SCCNC(=O)N(C)N=O)ncnc21	-8.25%
COc1ccc(N)c(C(O)CCNC(C)=O)c1 (stereo not given)	-23.2%
O=c1[nH]c(=O)c2nc3cc(-c4ccc5nc6[nH]c(=O)[nH]c(=O)c6nc5c4)ccc3nc2[nH]1	12.1%
CCCCN1CSC(=S)N(CCCC)C1	45.5%
CCCCCCC(O)C/C=C/CCCCCC/C(C(=O)OC)=C(/O)C(=O)OCC (stereo not given)	-3.35%
CC1=C(C)C(=O)OC1	-12.3%
Cc1ccccc1NCc1ccccc1	-3.2%
CCC[n+]1ccccc1C	19.4%
CNC(=O)c1ccc(/C=C/c2c[nH]c3ccccc23)[n+](C)c1	-7.9%
O=C1C2=C(Nc3ccccc3N2)OC1c1ccccc1Cl (stereo not given)	-11.7%

SMILES	growth inhibition
CCOC(=O)CNC(=O)C(Cc1ccccc1)NC(=O)c1ccccc1NC(=O)c1ccccc1 (stereo not given)	20.8%
O=C(Nc1ccc(Cl)cc1)c1cccnc1	-10.7%
O=C(O)CCC(=O)NNC(=O)CCC(=O)O	-2.45%
CN(C)Cc1[nH]c2ccccc2c1Sc1ccccc1	2.4%
COc1ccc(S(=O)(=O)N/N=C/C(=O)OCOC(=O)C(C)(C)C)cc1	-11.8%
c1ccc(C2=NOCC3(c4ccccc4)OC23)cc1 (stereo not given)	11.8%
CCCCCCCCC(C)C	3.35%
S=c1ncnc2cc3[nH][nH]cc3cc12	2.5%
O=C(O)c1ccc([C@@H]2C(=O)N(O)[C@@H]3C=CC[C@@H]32)cc1	-12.8%
COc1ccc(C)c(CN(C)C)c1	-7.7%
COc1ccc(Cc2cc(O)c(OC)cc2O)cc1	17.1%
C=CCN=C1NC(=O)C(CC(=O)Nc2cccc(Cl)c2)S1 (stereo not given)	-25%
CC(C)(C)NCCCCCO	17.6%
CC(C)CC(=O)NC(Nc1ccc(S(=O)(=O)Nc2ncccn2)cc1)(C(F)(F)F)C(F)(F)F	-9.95%
Oc1ccccc1-c1n[nH]c(=S)n1/N=C/c1ccc(-c2ccc(Br)cc2)o1	-19.2%
NC1=NCC(c2ccccn2)C1c1ccc(F)cc1 (stereo not given)	-34.9%
COc1cc(C2=N/C(=C\c3cc(Cl)cc(Cl)c3O)C(=O)O2)cc(OC)c1OC	-23.6%
COc1ccc(OC)c2c(NCCNCCO)cc(NCCNCCO)nc12	-4.75%
Nn1cnc2nccnc2c1=O	4.65%
CSc1nc(NC2OCC(O)C(O)C2O)cc(=O)n1C (stereo not given)	-0.45%

From PubChem BioAssay (NCI)
